Results filed as inconclusive are left out. Where a call stands in place of a potency, no number is given. Active and inactive are the calls of the source. Calls come from the whole dose curve.
biological target: Vitamin D3 receptor (Homo sapiens) (UniProt P11473); assay: qHTS assay for small molecule antagonists of vitamin D receptor signaling (AID 588541); conditions: HEK293T VDR-UAS-bla, beta-lactamase ratio, antagonist mode; series mostly up to 76.7 µM;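 note: receptor activated by calcitriol during compound treatment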
Sequence (P11473 whole entry, looked up): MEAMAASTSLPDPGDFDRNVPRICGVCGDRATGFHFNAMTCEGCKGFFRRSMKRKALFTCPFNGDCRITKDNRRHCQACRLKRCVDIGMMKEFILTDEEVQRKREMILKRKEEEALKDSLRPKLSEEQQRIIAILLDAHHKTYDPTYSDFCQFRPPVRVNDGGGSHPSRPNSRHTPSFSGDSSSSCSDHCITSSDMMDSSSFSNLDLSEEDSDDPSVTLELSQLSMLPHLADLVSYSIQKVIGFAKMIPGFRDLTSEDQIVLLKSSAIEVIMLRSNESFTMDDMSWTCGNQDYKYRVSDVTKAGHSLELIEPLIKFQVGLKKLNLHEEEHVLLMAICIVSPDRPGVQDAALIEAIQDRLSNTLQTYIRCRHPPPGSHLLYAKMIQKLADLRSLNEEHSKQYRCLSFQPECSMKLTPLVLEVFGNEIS
Procedure, shortened: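 VDR-UAS-bla HEK293T cells (2000/well, 2% charcoal-stripped FBS) were treated with titrated compounds plus 1-alpha,25-dihydroxyvitamin D3 (50 nM or 3 nM final) for 16 h at 37 C. CCF4 beta-lactamase fluorescence was read; Hill fits gave IC50.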

| SMILES | Potency |
| --- | --- |
| C/C(=N\NC(=O)Nc1cc(F)cc(F)c1)c1ncccc1C(=O)O | inactive |
| CCCC1COC(Cn2cncn2)(c2ccc(Cl)cc2Cl)O1 (stereo unspecified) | inactive |
| Cc1cnc(C2=NC(C)(C(C)C)C(=O)N2)c(C(=O)O)c1 (stereo unspecified) | inactive |
| O=S(=O)(c1ccc(O)cc1)c1ccc(O)cc1 | inactive |
| CCOP(=O)(O)C(N)=O | inactive |
| CCOP(=S)(OCC)SCC(=O)NC(C)C | inactive |
| Clc1ccc([C@]2(Cn3cncn3)C[C@@H](Br)CO2)c(Cl)c1 | inactive |
| CCOP(=O)(SC(C)CC)SC(C)CC (stereo unspecified) | inactive |
| C/C(=N\C(N)=O)N(C)Cc1ccc(Cl)nc1 | inactive |
| O=S1OC[C@@H]2[C@H](CO1)[C@@]1(Cl)C(Cl)=C(Cl)[C@]2(Cl)C1(Cl)Cl (stereo partly specified) | inactive |
| FC(F)(F)c1ccc(OCCCOc2c(Cl)cc(OCC=C(Cl)Cl)cc2Cl)nc1 | inactive |
| CCOC1Oc2ccc(OS(C)(=O)=O)cc2C1(C)C (stereo unspecified) | inactive |
| CCNc1nc(NC(C)(C)C)nc(SC)n1 | inactive |
| CCOP(=O)(OCC)SCSCC | inactive |
| CCOP(=O)(OCC)SCSC(C)(C)C | inactive |
| CNC(=O)Oc1ccc(N(C)C)c(C)c1 | inactive |
| Cc1cc(Cl)ccc1OCC(=O)O | inactive |
| CCOP(=S)(S)OCC | inactive |
| CCCCN(CC)C(=O)SCCC | inactive |
| C/C=C(\C)C(=O)O[C@H]1C[C@@H](OC(C)=O)[C@@]2(C(=O)OC)CO[C@H]3[C@@H](O)[C@@](C)([C@]45O[C@@]4(C)[C@H]4C[C@@H]5O[C@@H]5OC=C[C@@]54O)[C@H]4[C@]1(CO[C@]4(O)C(=O)OC)[C@@H]32 | inactive |
| C=CC1(C)OC(=O)N(c2cc(Cl)cc(Cl)c2)C1=O (stereo unspecified) | inactive |
